# From ChEMBL document CHEMBL3433997, “St. Jude Leishmania screening dataset” (2016)
# Legend:
# Format in all cases: functional
# [1] = molecular target: Solute carrier family 2, facilitated glucose transporter member 1 (Homo sapiens) (UniProt P11166); experiment: ST_JUDE_LEISH: Cytotoxicity at 2uM final concentration against transgenic Leishmania Mexicana promastigotes LmGLUT1 that are glucose transport deficient and complemented with the human glucose transporter GLUT1. Activity is measured by DNA content using SYBR green in vitro
# Chain of Solute carrier family 2, facilitated glucose transporter member 1 (Homo sapiens) (P11166 whole entry): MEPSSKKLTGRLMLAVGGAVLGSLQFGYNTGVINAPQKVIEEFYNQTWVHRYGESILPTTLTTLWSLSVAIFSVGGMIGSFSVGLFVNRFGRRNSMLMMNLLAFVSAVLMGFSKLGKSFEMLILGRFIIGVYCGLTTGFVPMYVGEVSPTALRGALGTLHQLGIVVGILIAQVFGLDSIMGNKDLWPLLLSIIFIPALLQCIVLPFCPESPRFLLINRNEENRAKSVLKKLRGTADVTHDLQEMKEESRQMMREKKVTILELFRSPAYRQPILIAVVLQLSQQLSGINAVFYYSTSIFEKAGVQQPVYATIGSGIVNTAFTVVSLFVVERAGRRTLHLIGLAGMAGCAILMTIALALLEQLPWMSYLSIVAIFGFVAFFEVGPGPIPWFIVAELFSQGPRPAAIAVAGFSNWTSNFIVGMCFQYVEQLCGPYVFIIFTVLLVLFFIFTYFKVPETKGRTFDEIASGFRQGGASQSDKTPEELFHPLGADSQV
# [2] = molecular target: Hexose transporter 1 (Plasmodium falciparum) (UniProt O97467); experiment: ST_JUDE_LEISH: Cytotoxicity at 2uM final concentration against transgenic Leishmania Mexicana promastigotes LmPfHT that are glucose transport deficient and complemented with the Plasmodium falciparum hexose transporter. Activity is measured by DNA content using SYBR green in vitro
# [3] = molecular target: Glucose transporter (Leishmania mexicana) (UniProt O61059); experiment: ST_JUDE_LEISH: Cytotoxicity at 2uM final concentration against transgenic Leishmania Mexicana promastigotes LmGT2 that are glucose transport deficient and complemented with the L. Mexicana glucose transporter 2. Activity is measured by DNA content using SYBR green in vitro
Structure (SMILES),inhibition [1] [%],inhibition [2] [%],inhibition [3] [%]
CCCN(CCCCCCN(CCC)CCc1ccc(O)c(O)c1)CCc1ccc(O)cc1,9.55,12,10.8
Cc1noc(C)c1-c1cccc(CNCc2cccc(-c3ccc(-c4nc5cccc(C)c5[nH]4)s3)c2)c1,2.85,2.47,2.66
Cc1cc(F)ccc1[C@H]1CNCCN1C(=O)N(C)[C@@H](C)c1cc(C(F)(F)F)cc(C(F)(F)F)c1,-0.55,-0.16,-2.72
CCOc1ccc2[nH]c(C)cc(=NN=Cc3ccccc3Cl)c2c1,12.3,8.94,5.71
CCC(=O)N(c1ccccc1)C1CCN(CCCC(NC(=O)Nc2cc(C(F)(F)F)cc(C(F)(F)F)c2)c2ccc(Cl)c(Cl)c2)CC1 (stereo not drawn),-1.01,0.47,0.22
CN(C)CCOc1ccc(N2CCN(CCCCNC(=O)c3ccc(NC(=O)c4ccc(Cl)cc4)cc3)CC2)cc1,0.54,0.36,3.48
COc1ccc(NC(=O)Nc2ccc(C)c(-c3ccc(C(=O)NCCN4CCCC4)cc3)c2)cc1,-1.56,-2.24,-2.87
N#Cc1ccc(N(CCOC(=O)c2ccccc2)Cc2ccccc2C(F)(F)F)cc1C(F)(F)F,1.67,1.18,-0.51
Cc1cnc(NCCc2ccc(F)cc2)nc1NCCC(=O)Nc1ccccc1,4.88,4.76,2.38
Cc1cc(CN2CC[C@H](NC(=O)c3ccc(Cl)c(Cl)c3)C2)ccc1OCCN1CCCC1,-1.05,1.81,-2.1
O=C(/C=C/c1ccc(Cl)c(Cl)c1)NCCCCCN1CCC(CCNC(=O)C2(c3ccc(Cl)cc3)CC2)CC1,16.5,6.12,3.58
Nc1c(-c2ccc(C(=O)NCCNCc3ccccc3)cc2)cnn1-c1ccc(C(F)(F)F)cc1,3.28,2.76,-0.31
OC(COc1ccccc1-c1nc2ccccc2o1)CN1CCCN(CCc2ccccc2)CC1 (stereo not drawn),-0.28,-1.19,-0.36
CN(C)c1ccc(CN2CCC(NC(=O)c3ccc(-c4cccc(Cl)c4)s3)CC2)cc1,0.72,-1,0.31
COc1cc(F)c2ncc(F)c(CCN3C[C@H](CNCc4ccc5c(n4)NC(=O)CS5)[C@H](O)C3)c2c1,0.13,1.28,-0.04
Fc1ccc(Nc2ccnc3cc(-c4ccc(CN5CCOCC5)o4)ccc23)c(Cl)c1,9.15,8.02,7.49
